# Measured values from PubChem BioAssay (NCATS).
# Results filed as inconclusive are left out. Where a call stands in place of a potency, no number is given. Activity calls are given as the source filed them. Calls follow the shape of the dose curve; as a rule, active = well fitted cell-killing curve with a large enough effect; inconclusive = small, poorly fitted or top-dose-only effect; inactive = flat fitted curve, though single readings scatter.
# Assay: qHTS of pediatric cancer cell lines to identify multiple opportunities for drug repurposing: Primary screen for BT-12 cells (AID 1347101); also: nearly all actives have a fitted effect of over 25% in size
# Conditions: BT-12 viability, CellTiter-Glo luminescence, 48 h; series mostly up to 57.3 µM
# Description: Drug repurposing or repositioning has been offered as a strategy for drug development in oncology programs. This approach has special potential for childhood cancers and other rare or orphan diseases, where the expected return on new drug development has been a disincentive to pharmaceuticals.
# In this project we exploit the poly-pharmacology of drugs to discover new indications via phenotypic screening of a panel of 19 well-characterized cell lines derived from solid tumors seen in children and adolescents. The goal is to identify approved drugs with previously unrecognized anticancer properties that has the potential to reveal new mechanisms and biological processes involved in carcinogenesis or drug resistance. We employed a titration-based paradigm (quantitative high-throughput screening or qHTS), where all compounds were tested at multiple concentrations for their effect on cell viability. Concentration-response curves (CRCs) were derived directly from the primary screen, and both potency and efficacy values were used to identify compounds with robust bioactivity profiles. We screened the NIH Chemical Genomics Center (NCGC) Pharmaceutical Collection (NPC) and Mechanism Interrogation Plate (MIPE) small molecule collections of approved and investigational compounds against these cell lines; and measured metabolically active cells after 48 hours of compound treatment as a proxy for cell viability.
# Assay Submitter: Nathalia J. Martinez, National Center for Advancing Translational Sciences, National Institutes of Health, Rockville, MD, USA; email: natalia.martinez@nih.gov
# [1] Shen, M et al. Quantitative high-throughput phenotypic screening of pediatric cancer cell lines identifies multiple opportunities for drug repurposing. Oncotarget 2017 Dec 19;9(4):4758-4772. PMID 29435139.
# The cells were obtained from University of North Carolina (UNC), Pediatric Preclinical Testing Program (PPT), and Coriell Institute (CI).
# qHTS cell viability assay:
# Cells were assayed in growth media at a density of 500-1,000 cells/well. Five microliters of cells were dispensed into 1,536-well, white, solid-bottom, TC-treated plates (Greiner Bio One) using a multidrop dispenser and incubated at 37 degrees C, 5% CO2, under a humidified atmosphere for 5 hours. Twenty-three nanoliters of compounds and controls (neutral control DMSO or positive control bortezomib at final concentration of 2.3 µM) were subsequently transferred by Kalypsys pintool. For primary screens, the MIPE collection was tested at 11-point dilutions (final concentrations range from 0.78 nM to 46 µM) and the NPC collection at 8-point dilutions (final concentrations range from 0.59 nM to 46 µM). Compounds tested in follow-up screens were assayed at 11-point dilutions. Cells were incubated for 48 hours, followed by addition of 3 µL of CellTiter-Glo (Promega). After a 15 min incubation at room temperature, samples were analyzed for luminescence intensity using a ViewLux High-throughput CCD imager equipped with clear filters.
# Potency is read from the fitted curve at half-maximal effect.
Compound,Potency,"activity change, negative = cytotoxic"
CCCCCCCCCCCCCCCCCC(=O)O,inactive,
COC(=O)Nc1nc2ccc(C(=O)C3CC3)cc2[nH]1,2.19 µM (active),
C/C(=N\O)c1ccc(OCC(=O)N2CCCCC2)cc1,inactive,
Nc1cc(-c2ccncc2)c[nH]c1=O,inactive,
Oc1c(Br)cc(Br)c2cccnc12,27.6 µM (active),
CC(C(=O)O)c1ccc(C(=O)c2cccs2)cc1 (stereo not given),inactive,
CC1(C)S[C@@H]2[C@H](NC(=O)[C@H](N)c3ccccc3)C(=O)N2[C@H]1C(=O)O,inactive,
CC(=O)c1ccc(OCC(=O)N2CCCCC2)cc1,inactive,
CO[C@@]1(NC(=O)Cc2cccs2)C(=O)N2C(C(=O)O)=C(COC(N)=O)CS[C@@H]21,inactive,
O=C(O)c1cc(O)c(O)c(O)c1,inactive,
O=C(/C=C/c1ccccc1)NCCO,inactive,
CN(C)c1ccc(C(=C2C=CC(=[N+](C)C)C=C2)c2ccccc2)cc1,0.174 µM (active),
Cc1ccc(O)c(-n2nc3ccccc3n2)c1,inactive,
CCCSc1ccc2nc(NC(=O)OC)[nH]c2c1,2.76 µM (active),
O=C(O)c1ccccc1Nc1cccc(C(F)(F)F)c1,inactive,
CC(C(=O)O)c1ccc(C(=O)c2ccccc2)s1 (stereo not given),inactive,
Nc1ccc(C(=O)O)c(O)c1,inactive,
Cc1[nH]cnc1CN1CCc2c(c3ccccc3n2C)C1=O,inactive,
CNC(=O)c1c(I)c(NC(=O)CCCCC(=O)Nc2c(I)c(C(=O)O)c(I)c(C(=O)NC)c2I)c(I)c(C(=O)O)c1I,inactive,
O=C(OCc1ccccc1)c1ccccc1,inactive,

Compound,Potency,"activity change, negative = cytotoxic"
COc1cc2c3cc1Oc1cc(ccc1O)C[C@@H]1c4c(cc(OC)c(O)c4Oc4ccc(cc4)C[C@@H]3N(C)CC2)CC[N+]1(C)C,inactive,
CCCC(=O)OC[C@@H](OC(=O)CCC)[C@@H](OC(=O)CCC)[C@H](Cn1c2nc(=O)[nH]c(=O)c-2nc2cc(C)c(C)cc21)OC(=O)CCC,27.6 µM (active),
O=C(O)Cc1cccc(-c2cc(CCCCCCc3ccc(O[C@H]4O[C@H](CO)[C@@H](O)[C@H](O)[C@@H]4O)c(-c4cccc(CC(=O)O)c4)c3)ccc2O[C@H]2O[C@H](CO)[C@@H](O)[C@H](O)[C@@H]2O)c1,,15.7% [at 0.745 µM] (inactive)
O=C(O)/C=C\C(=O)O,inactive,
COc1ccnc2c1CCCCC2S(=O)c1nc2ccccc2[nH]1 (stereo not given),inactive,
CCCOC(=O)c1ccc(O)cc1,inactive,
CN1CCN(c2cc3c(nn2)Oc2ccccc2N3C)CC1,inactive,
NC(=O)C(c1ccccc1)(c1ccccc1)[C@@H]1CCN(CCc2ccc3c(c2)CCO3)C1,inactive,
O=C(O)Cc1ccc2c(c1)C(=O)c1ccccc1CO2,inactive,
CN(C)[C@@H]1C(=O)C(C(=O)NCN2CCCC2)=C(O)[C@@]2(O)C(=O)C3=C(O)c4c(O)cccc4[C@@](C)(O)C3C[C@@H]12 (stereo not given in full),inactive,
NCCO,inactive,
CCCCCCCCCCCCCCCC(=O)OC(C)C,inactive,
N=C1N=C(N)c2cc3ccccc3cc21,25.2 µM (active),
C[N+]1(C)[C@@H]2CC(OC(=O)[C@H](CO)c3ccccc3)C[C@H]1[C@@H]1O[C@@H]12 (stereo not given in full),inactive,
CC(C(=O)O)c1ccc2c(c1)[nH]c1ccc(Cl)cc12 (stereo not given),inactive,
[O-][n+]1ccccc1SSc1cccc[n+]1[O-],0.12 µM (active),
CCCCCCCCCCCCOCCO,inactive,
CCCCC1C(=O)N(c2ccccc2)N(c2ccc(O)cc2)C1=O (stereo not given),5.5 µM (active),
CC(C)(C)c1nnc(NS(=O)(=O)c2ccc(N)cc2)s1,inactive,
CCOC(=O)c1ccccc1O,inactive,
